Records with an inconclusive call do not appear. Activity calls are given as the source filed them. Calls come from the whole dose curve; as a rule, active = well fitted curve in the direction sought with a large enough effect; inconclusive = small, poorly fitted or top-dose-only effect, or another doubt; inactive = no such curve, though single readings can be large; an effect the other way counts as inactive or inconclusive.
Tests used:
[1] = Quantitative High-Throughput drug screen in 47 multiple myeloma cell lines against the NCATS MIPE library collection: Karpas620_DSMZ cell viability assay (AID 1918959); note: nearly all actives have a fitted effect of over 30% in size
Summary of the method: (§1)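 Inhibition of cell viability is measured here. Each line was plated at 500 cells per well, treated with MIPE 4.0 drugs, kept 48 hours at 37C, then assayed for ATP content by CellTiter-Glo luminescence.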

[2] = Quantitative High-Throughput drug screen in 47 multiple myeloma cell lines against the NCATS MIPE library collection: KHM11_PLB cell viability assay (AID 1918962); note: nearly all actives have a fitted effect of over 35% in size
Summary of the method: as §1

[3] = Quantitative High-Throughput drug screen in 47 multiple myeloma cell lines against the NCATS MIPE library collection: INA6_PLB cell viability assay (AID 1918965; note: nearly all actives have a fitted effect of over 55% in size)
Summary of the method: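 qHTS of the MIPE 4.0 collection: 500 myeloma cells/well, 48 h drug exposure at 37C in 5% CO2, then CellTiter-Glo for 5 min at room temperature before luminescence reading.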

[4] = Quantitative High-Throughput drug screen in 47 multiple myeloma cell lines against the NCATS MIPE library collection: H1112_PLB cell viability assay (AID 1918967; note: nearly all actives have a fitted effect of over 30% in size)
Summary of the method: (§2)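 Myeloma cells (500 per well) were exposed to MIPE 4.0 compounds by pin transfer and incubated 48 hours at 37C, 5% CO2. Viability was read as ATP by CellTiter-Glo luminescence, normalised to DMSO (100%) and media-only (0%) wells.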

[5] = Quantitative High-Throughput drug screen in 47 multiple myeloma cell lines against the NCATS MIPE library collection: JIM3_ECACC cell viability assay (AID 1918963; note: nearly all actives have a fitted effect of over 35% in size)
Summary of the method: as §1

[6] = Quantitative High-Throughput drug screen in 47 multiple myeloma cell lines against the NCATS MIPE library collection: JJN3_DSMZ cell viability assay (AID 1918966; note: nearly all actives have a fitted effect of over 50% in size)
Summary of the method: as §2

[7] = Quantitative High-Throughput drug screen in 47 multiple myeloma cell lines against the NCATS MIPE library collection: JIM1_ECACC cell viability assay (AID 1918964)
Summary of the method: as §2

[8] = Quantitative High-Throughput drug screen in 47 multiple myeloma cell lines against the NCATS MIPE library collection: KMM1_JCRB cell viability assay (AID 1918960); note: nearly all actives have a fitted effect of over 30% in size
Summary of the method: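 Myeloma cells, 500 per well, were exposed to MIPE 4.0 drugs by pin transfer for 48 h at 37 °C, 5% CO2. Viability was read as ATP luminescence with CellTiter-Glo, normalised to DMSO-only (100%) and medium-only (0%) wells.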
Potency is the fitted concentration of half-maximal effect.

Question: Which Potency [1] does the source give for O=C1CCCC2=C1C(c1[nH]ncc1Cl)N=C(Nc1nc3ccccc3o1)N2 (stereo not given) here?
Answer: 4.18 µM (active)

Question: And the Potency [2]?
Answer: 4.18 µM (active)

Question: And the Potency [3]?
Answer: 5.9 µM (active)

Question: What about the Potency [4] of the same compound?
Answer: inactive

Question: Which Potency [1] does the source give for Cc1ccc(-n2nc(C(C)(C)C)cc2NC(=O)Nc2ccc(OCCN3CCOCC3)c3ccccc23)cc1 here?
Answer: 16.6 µM (active)

Question: And the Potency [5]?
Answer: 18.7 µM (active)

Question: What about the Potency [4] of the same compound?
Answer: 1.18 µM (active)

Question: Which Potency [1] does the source give for Cc1cnc(Nc2ccc(OCCN3CCCC3)cc2)nc1Nc1cccc(S(=O)(=O)NC(C)(C)C)c1 here?
Answer: 1.48 µM (active)

Question: And the Potency [5]?
Answer: inactive

Question: And the Potency [6]?
Answer: 0.296 µM (active)

Question: What about the Potency [4] of the same compound?
Answer: inactive

Question: Which Potency [1] does the source give for NCCc1ccc(O)c(O)c1 here?
Answer: 20.9 µM (active)

Question: And the Potency [2]?
Answer: inactive

Question: And the Potency [4]?
Answer: inactive

Question: With COc1cc(Oc2ccnc3cc(OC)c(OC)cc23)ccc1NC(=O)NC(C)c1nccs1 (stereo not given) as the compound, how does the Potency [1] read?
Answer: 7.43 µM (active)

Question: What about the Potency [5] of the same compound?
Answer: 20.9 µM (active)

Question: And the Potency [7]?
Answer: 0.105 µM (active)

Question: Which Potency [1] does the source give for Nc1ncnc2nc(-c3ccc(N4CCOCC4)nc3)cc(-c3cccc(Br)c3)c12 here?
Answer: inactive

Question: And the Potency [2]?
Answer: inactive

Question: And the Potency [3]?
Answer: 18.7 µM (active)

Question: For Cc1cc2c(F)c(Oc3ncnn4cc(OC[C@@H](C)O)c(C)c34)ccc2[nH]1, which Potency [1] is on record?
Answer: inactive

Question: What about the Potency [7] of the same compound?
Answer: inactive

Question: What about the Potency [3] of the same compound?
Answer: 18.7 µM (active)

Question: Which Potency [1] does the source give for O=C(Nc1cccnc1)N1CCC(Cc2cccc(Oc3ccc(C(F)(F)F)cn3)c2)CC1 here?
Answer: 14.8 µM (active)

Question: What about the Potency [8] of the same compound?
Answer: 7.43 µM (active)

Question: What about the Potency [3] of the same compound?
Answer: 11.8 µM (active)

Question: And the Potency [4]?
Answer: 10.5 µM (active)

Question: For CCC(C)n1ncn(-c2ccc(N3CCN(c4ccc(OC[C@H]5CO[C@](Cn6cncn6)(c6ccc(Cl)cc6Cl)O5)cc4)CC3)cc2)c1=O (stereo not given in full), which Potency [1] is on record?
Answer: inactive

Question: What about the Potency [2] of the same compound?
Answer: inactive

Question: And the Potency [3]?
Answer: inactive

Question: And the Potency [4]?
Answer: inactive

Question: With COc1cccc2cc(-c3nc(C4CCC(C(=O)O)CC4)n4ncnc(N)c34)[nH]c12 (stereo not given) as the compound, how does the Potency [1] read?
Answer: 0.59 µM (active)

Question: And the Potency [2]?
Answer: 0.118 µM (active)

Question: What about the Potency [3] of the same compound?
Answer: 1.48 µM (active)

Question: And the Potency [4]?
Answer: 5.9 µM (active)
